From PubChem BioAssay (NCI) come the findings set out here.

Compounds without any hit were thinned out: in the full panel of roughly 83,000, 20% have a hit.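 Treatment: one concentration, 48 hours, 96-well format. Scoring: percent growth, with anything below 10 considered active.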 A number with no mark means an inactive call. Activity calls are given as the source filed them.

Among the test systems are SR leukemia; RPMI-8226 leukemia; OVCAR-8 ovarian; OVCAR-5 ovarian; OVCAR-4 ovarian; SK-OV-3 ovarian; IGROV1 ovarian; OVCAR-3 ovarian; HS 578T breast; NCI/ADR-RES ovarian; T-47D breast; BT-549 breast; MDA-MB-435 melanoma; SW-620 colon; MCF7 breast; HCT-116 colon; HCC-2998 colon; KM12 colon.
Assay in all cases: NCI-60 one-dose screen, 48 h (100 = growth as untreated, 0 = no growth, -100 = all killed)
Holding throughout (settings): 10 µM unless noted

Take `COc1cc(/C=C/c2cc(O)c(C(C)=O)c(O)c2)cc2c1O[C@]1(C)CC[C@@H](O)C(C)(C)[C@H]1C2`: the growth in the assay with SR leukemia is 29.9%; in the assay on RPMI-8226 leukemia, -7.38% (active); in the assay on OVCAR-8 ovarian, 67.7%; in the assay with OVCAR-5 ovarian it was 89.8%; in the assay on OVCAR-4 ovarian, 90.8%; with SK-OV-3 ovarian, 66.1%. In addition, the growth was 60.3% in the assay on IGROV1 ovarian; 61.4% with OVCAR-3 ovarian; 25.4% with HS 578T breast; 74.2% in the assay on NCI/ADR-RES ovarian; 49% in the assay with T-47D breast; 22.1% in the assay on BT-549 breast. Besides, the growth in the assay on MDA-MB-435 melanoma was 73%; in the assay with SW-620 colon, 69.3%; in the assay on MCF7 breast, 45.3%; in the assay with HCT-116 colon, 45.2%; in the assay with HCC-2998 colon, 75.1%; with KM12 colon, 53.9%.
Regarding `CCOC(=O)Nc1ccc(-c2ccc3c(c2)NC(=O)/C3=C\c2ccc[nH]2)cc1`, the growth with SR leukemia was 19.3%; in the assay on RPMI-8226 leukemia, 100%; in the assay with OVCAR-8 ovarian, 105%; in the assay with OVCAR-5 ovarian it was 72.8%; in the assay with OVCAR-4 ovarian, 45%; in the assay with SK-OV-3 ovarian, 91%. The growth is 94.1% in the assay with IGROV1 ovarian; 106% with OVCAR-3 ovarian; 106% in the assay with HS 578T breast; 102% in the assay on NCI/ADR-RES ovarian; 6.7% (active) in the assay on T-47D breast; 56.4% with BT-549 breast. Besides, the growth in the assay with MDA-MB-435 melanoma was 102%; with SW-620 colon, 113%; in the assay with MCF7 breast, 10%; with HCT-116 colon, 107%; in the assay on HCC-2998 colon, 85.8%; in the assay with KM12 colon, 63.6%.
For `COc1cccc(-c2nc3occn3c2-c2ccnc(NCCCNS(=O)(=O)c3ccc(C(F)(F)F)cc3)n2)c1`, the growth was 97.2% with SR leukemia; 79.3% in the assay on RPMI-8226 leukemia; 87% in the assay on OVCAR-8 ovarian; 128% in the assay on OVCAR-5 ovarian; 76.4% with OVCAR-4 ovarian; 81.9% in the assay with SK-OV-3 ovarian. Moreover, the growth in the assay with IGROV1 ovarian was 90.5%; in the assay on OVCAR-3 ovarian, 100%; in the assay with HS 578T breast, 98.2%; in the assay on NCI/ADR-RES ovarian it was 89.2%; with T-47D breast, 39.1%; with BT-549 breast it was 93.4%. Besides, the growth was 76.3% in the assay with MDA-MB-435 melanoma; 79.8% in the assay on MCF7 breast; 83.9% in the assay with HCT-116 colon; 124% in the assay with HCC-2998 colon; 91.5% in the assay with KM12 colon.
For `COc1ccc(C(=O)c2nc3ccccc3n2CC(=O)c2ccc(Cl)cc2)cc1`, the growth in the assay on SR leukemia was 16.7%; in the assay on RPMI-8226 leukemia, -17.4% (active); in the assay with OVCAR-8 ovarian it was 37.2%; in the assay on OVCAR-5 ovarian, 47%; with OVCAR-4 ovarian, 43.3%; in the assay on SK-OV-3 ovarian, 107%. Besides, the growth in the assay on IGROV1 ovarian was 23.7%; in the assay with OVCAR-3 ovarian it was -6.3% (active); in the assay with HS 578T breast, 8.51% (active); in the assay on NCI/ADR-RES ovarian, -45.6% (active); in the assay with T-47D breast it was 35.2%; with BT-549 breast, 47.9%. Besides, the growth in the assay with MDA-MB-435 melanoma is -55.4% (active); with SW-620 colon it was 15.8%; with MCF7 breast, 11.9%; in the assay with HCT-116 colon, 10.3%; in the assay on KM12 colon, 28.4%.
On to `C#CCNC(=O)[C@]1(C)CC[C@]2(C)CC[C@@H]3C(=CC[C@H]4[C@@]3(C)CC[C@H]3C(C)(C)C(=O)CC[C@]43C)[C@@H]2C1`, for which the growth with SR leukemia was 55.9%; in the assay on RPMI-8226 leukemia it was 69.1%; in the assay with OVCAR-8 ovarian, 96.8%; in the assay on OVCAR-5 ovarian, 102%; with OVCAR-4 ovarian, 91.4%; in the assay with SK-OV-3 ovarian, 92.1%. Further, the growth with IGROV1 ovarian is 60.1%; in the assay on OVCAR-3 ovarian, 95.7%; with HS 578T breast, 126%; in the assay with NCI/ADR-RES ovarian, 94.2%; in the assay on T-47D breast, 77.1%; in the assay with BT-549 breast, 101%. Further, the growth in the assay on MDA-MB-435 melanoma is 97.3%; in the assay on SW-620 colon it was 105%; with MCF7 breast, 83.3%; in the assay on HCT-116 colon it was 81%; in the assay on HCC-2998 colon, 101%; in the assay with KM12 colon it was 92.3%.
In the case of `Cc1cccc(-c2cn3ccnc3c(-c3ccc4ncn(Cc5ccccc5)c4c3)n2)c1`, the growth was 89% in the assay with SR leukemia; 62.5% in the assay on RPMI-8226 leukemia; 88.5% in the assay with OVCAR-8 ovarian; 93.4% in the assay on OVCAR-5 ovarian; 80.7% with OVCAR-4 ovarian; 102% with SK-OV-3 ovarian. The growth in the assay on IGROV1 ovarian was 90.5%; in the assay on OVCAR-3 ovarian it was 86%; in the assay on HS 578T breast, 91.5%; in the assay with NCI/ADR-RES ovarian, 87.9%; in the assay on T-47D breast, 13.9%; with BT-549 breast, 101%. The growth with MDA-MB-435 melanoma was 99.1%; in the assay on SW-620 colon it was 100%; with MCF7 breast, 77.8%; with HCT-116 colon, 63.3%; in the assay with HCC-2998 colon it was 111%; in the assay with KM12 colon, 78%.
For `CC(=O)[C@@H]1CC[C@]2(CO)CC[C@]3(C)[C@H](CC[C@@H]4[C@@]5(C)CCCNC(C)(C)[C@@H]5CC[C@]43C)[C@@H]12`, the growth is 86.8% with SR leukemia; 98.6% with RPMI-8226 leukemia; 105% in the assay on OVCAR-8 ovarian; 102% in the assay on OVCAR-5 ovarian; 101% in the assay on OVCAR-4 ovarian; 122% with SK-OV-3 ovarian. In addition, the growth is 99.1% with IGROV1 ovarian; 97.2% in the assay on OVCAR-3 ovarian; 96.1% in the assay on HS 578T breast; 96.4% in the assay on NCI/ADR-RES ovarian; 103% in the assay on T-47D breast; 101% in the assay on BT-549 breast. Also, the growth is 96.8% with MDA-MB-435 melanoma; 87.1% in the assay with MCF7 breast; 94.3% in the assay with HCT-116 colon; 101% in the assay on HCC-2998 colon; 101% in the assay with KM12 colon.
For `Cc1ccc(NC(C(=O)c2ccccc2)c2ccccc2)cc1` (stereo not given), the growth is 69% in the assay with SR leukemia; 25.6% in the assay on RPMI-8226 leukemia; 45.9% in the assay on OVCAR-8 ovarian; 78.4% in the assay with OVCAR-5 ovarian; 49.5% in the assay on OVCAR-4 ovarian; 95.5% with SK-OV-3 ovarian. The growth was 57.6% with IGROV1 ovarian; 29.4% in the assay on OVCAR-3 ovarian; 32.7% in the assay on HS 578T breast; 92.8% in the assay with NCI/ADR-RES ovarian; 25.9% in the assay on T-47D breast; 42.2% with BT-549 breast. The growth in the assay with MDA-MB-435 melanoma was 30.6%; in the assay with MCF7 breast, 38.5%; in the assay with HCT-116 colon, 35.6%; in the assay with HCC-2998 colon it was 55.1%; with KM12 colon it was 23.7%.
